The list is not random: actives were taken first. Their share in the collection is about 19%.
Lassa entry inh: Lassa virus entry inhibition; Potency, µM (doses to about 37.9 µM), for inactives: at the highest dose activity change, negative = inhibition, actives largely listed as inhibitors; 300,000 tested, 1.2% active; Lassa virus pseudotype entry inhibition, cell reporter; calls by dose curve; tested in HEK293 cells; note: potency is the fitted concentration of half-maximal effect; % is set by controls: 0 for no effect and ±100 for the full control effect; nearly all actives have a fitted effect of over 50% in size
Pf growth 96h: inhibits malaria parasite growth, 96 h | AID 504834 | P. falciparum luciferase reporter growth, 96 h | 320,000 tested, 6.9% active | Potency, µM (series often up to 28.7 µM), for inactives: at the highest dose activity change, negative = inhibition, actives largely listed as inhibitors; note: potency is the fitted concentration of half-maximal effect; % is set by controls: 0 for no effect and ±100 for the full control effect
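Plates of compound plus infected erythrocytes (2% hematocrit, 0.05% parasitemia final) incubate 96 hours, 37 C, 5% CO2. Detection reagent added; reduced luminescence from the parasites' luciferase reporter flags inhibition.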
Shiga inhibitor: Shiga toxin inhibition; Vero cells, Shiga toxin protein synthesis inhibition reporter; 290,000 tested, 9.2% active; AID 2315; inhibition, % at 38.7 µM; in the data active = inhibition mostly above about 28%, no sharp cut-off; inactive = mostly below about 43%; note: 0% is about no effect
Marburg entry inh: Marburg virus entry inhibition | Marburg virus pseudotyped entry inhibition, cell reporter | Potency, µM (highest dose often 37.8 µM), for the others: at the highest dose activity change, negative = inhibition, actives largely listed as inhibitors | 300,000 tested, 1.8% active | AID 540276; calls by dose curve; tested in HEK293 cells; note: potency is the fitted concentration of half-maximal effect; % is set by controls: 0 for no effect and ±100 for the full control effect
Cycloheximide cs: counter-screen for Shiga toxin inhibitors: cycloheximide protein synthesis inhibition; cell reporter, cycloheximide protein synthesis inhibition counterscreen; max response, %; 300,000 tested, 12% active; AID 2314; in the data active = max response mostly above about 13%, no sharp cut-off; inactive = mostly below about 14%; note: read at 38.3 µM for the half of the compounds with a filed dose; 0% is about no effect
Pf growth 48h: P. falciparum growth inhibition at 48 hours (one generation); P. falciparum luciferase growth in erythrocytes, 48 h; Potency, µM (top dose mostly 28.7 µM), for inactives: top-dose activity change, negative = inhibition, most hits filed as inhibitors; 310,000 tested, 5.9% active; AID 504832; note: potency is the fitted concentration of half-maximal effect; % is set by controls: 0 for no effect and ±100 for the full control effect
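Luciferase-expressing P. falciparum in infected erythrocytes (2% hematocrit, 0.1% parasitemia final) in RPMI 1640/0.5% Albumax were exposed to compound for 48 hours at 37 C, 5% CO2; growth read as luminescence.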
The depositor's hits bear a star; ? = inconclusive; / = not tested or not shown; ! = not active in a repeat; [ ] = another dose, or the depositor's remark. Unless noted, calls come from the whole dose curve; as a rule, active = well fitted inhibition curve with a large enough effect; inconclusive = small, poorly fitted or top-dose-only effect, or another doubt; inactive = no such curve, though single readings can be large or run the other way.

SMILES | Lassa entry inh | Pf growth 96h | Shiga inhibitor | Marburg entry inh | Cycloheximide cs | Pf growth 48h
COC(=O)c1[nH]c2ccccc2c1NC(=O)CN1CCN(c2cccc(Cl)c2)CC1 | -5.3% | 3.8% | -5.1 | ? | 11.8 | 3.29µM*
CCOC(=O)C1(Cc2cccc(OC)c2)CCN(Cc2cnc(C)s2)CC1 | -28.4% | 9.28µM* | 19.9 | -22.7%[46.1 µM] | 0.3 | ?
COc1ccc(/C=N/n2c(C)nc3ccccc3c2=O)cc1 | -6.5% | 66.7% | 38.4 | ? | -1.6 | 48.9%
O=C(CN(Cc1ccco1)C(=O)CNS(=O)(=O)c1ccc(Cl)cc1)NCC1CCCO1 (stereo not drawn) | -12.0% | 0.0% | 1.9 | -17.2%[46.1 µM] | -2.1 | 1.85µM*
O=C(Nc1ccc(N2CCC(N3CCCCC3)CC2)c(C(=O)O)c1)c1ccccc1 | -1.8%[46.1 µM] | / | / | / | / | /
COc1ccc(CC(=O)NNC(=O)c2cnccn2)cc1 | 1.8% | 23.1% | -5.8 | 2.5% | -2.5 | 7.6%
NNc1nc(-c2ccccc2Cl)nc2sc3c(c12)CCCC3 | ? | ? | 52.4* | 31.7% | 46.5* | ?
O=[N+]([O-])c1cc(-c2ccc(/C=N/n3cnnc3)o2)ccc1Cl | / | ? | -11.5 | / | -1.5 | 1.9%
O=C(c1cc(COc2ccc(F)cc2Cl)on1)N1CCN(C2CCCC2)CC1 | -3.1%[46.1 µM] | ? | 18.7 | -21.8%[46.1 µM] | -3.3 | 19.0%
CC(C)(C)c1ccc(S(=O)(=O)N2CCCCC2)cc1 | -3.8% | 11.7µM* | 6.5 | -2.2% | -0.4 | ?
O=C(Cn1ncc2c([nH]c3ccccc32)c1=O)NCCc1ccccc1 | / | -13.6% | -5.7 | / | 9.4 | 0.3%
COc1ccc(OC)c(S(=O)(=O)N2CCN(c3ncccn3)CC2)c1 | / | 12.0% | -4.7 | / | 8.7 | 6.5%
COc1ccccc1N(C)S(=O)(=O)c1ccc(C(=O)NC2=NCCS2)cc1 | -2.0% | -10.0% | -4.6 | -5.0% | -2.3 | -17.8%
CCOc1ccc(OCC)c(NC(=O)CN(c2ccc(C)cc2)S(=O)(=O)c2c(C)noc2C)c1 | ? | 33.6% | 12.1 | ? | 13.7 | /
O=C(Cc1noc2ccccc12)Nc1ccccn1 | ? | 152.2% | 87.9* | ? | 53.6* | 119.0%
CCSc1nnc(NC(=O)c2ccccn2)s1 | ? | 11.1% | 59.7* | ? | 44.9* | 2.94µM*
CCOC(=O)CN(C(=O)CSc1nnc(COc2ccc(OC)cc2)n1C)c1ccccc1 | 15.6% | 11.7µM* | 15.3 | 9.5% | -9.1 | ?
CCOc1cccc(OCCCOc2ccccc2)c1 | 3.2% | -3.4% | 13.2 | ? | 15.0* | /
COc1ccccc1C(=O)NNC(=O)c1ccc(Br)o1 | 10.0% | -1.8% | 82.1* | 14.1% | 43.9* | 109.2%
COC(=O)c1cc(C(=O)OC)n(Cc2ccc(Br)cc2)n1 | ? | / | 21.5 | -5.0% | 19.6 | 30.6%
O=C(COc1ccccc1Br)N1CCN(c2ccccc2)CC1 | -0.7% | ? | 30.7 | -18.3% | 25.4 | /
CCOC(=O)c1ccccc1NC(=O)/C=C/C(=O)O | 0.0% | 35.6% | 0.5 | ? | 4.4 | -0.7%
CCCCC[C@]12Cc3cc(OC)c(OC)cc3[C@H](O1)c1c(cc(C)n(-c3ccccc3)c1=O)O2 | / | / | / | 31.5%[14.2 µM] | / | /
CCCCCCCCCCCCCCCCn1cc[n+](C)c1 | -27.6% | 2.08µM*! | -19.0 | ? | -2.2 | 3.29µM*
Cc1nn(C)c(C)c1NC(=O)CN1CCC(O)(c2ccc3c(c2)OCO3)CC1 | -3.4% | 10.4µM* | -7.0 | 8.4% | 2.1 | 11.5%
SMILES | Lassa entry inh | Pf growth 96h | Shiga inhibitor | Marburg entry inh | Cycloheximide cs | Pf growth 48h
Cc1ccc(C(=O)c2oc3ccccc3c2NC(=O)Cc2coc3cc(C)ccc23)cc1 | 3.2%[46.1 µM] | / | / | ? | / | /
CC(=O)c1ccc(NC(=O)c2cc3nc4c(c(C(F)(F)F)n3n2)CCCC4)cc1 | / | ? | 59.9* | / | 38.0* | ?
COc1ccccc1CNC(=O)Cn1c(=O)c2cccn2c2cccnc21 | / | -12.7% | 7.3 | / | 6.1 | -20.3%
COC(=O)C1CN(C(=O)COc2ccc(Cl)cc2Cl)c2ccccc2O1 (stereo not drawn) | / | 49.2% | 3.1 | / | 15.7 | 1.7%
COC(=O)CCN(C(=O)c1ccc(C)c([N+](=O)[O-])c1)c1ccccn1 | ? | -19.9% | 19.5 | 9.0%[46.1 µM] | 7.1 | 11.0%
CCOC(=O)N1CCN(C(=O)COC(=O)c2oc3ccc(OC)cc3c2C)CC1 | ? | 18.6% | 32.1* | 4.2% | 16.2* | -2.6%
C=CCSc1nc(C)cc(/C=C\c2ccccc2)c1C#N | 5.5% | ? | -13.4 | -5.6% | -2.5 | ?
CC(C)CC(=O)NN1CCCCC1 | 11.4% | 8.8% | -11.2 | 10.9% | 16.4 | /
Oc1ccc(Cl)cc1-c1cc(-c2ccco2)[nH]n1 | 7.8% | ? | 56.7* | 25.4% | 30.3* | ?
O=C(NCCN1CCOCC1)c1ccc2c(c1)N(Cc1cccc(F)c1)C(=O)c1ccccc1S2 | 18.4%[46.1 µM] | -12.8% | -9.8 | ? | -7.8 | ?
O=C(CSc1ccsc1[N+](=O)[O-])Nc1cc(F)ccc1F | / | 31.0% | 44.6* | / | 19.5* | -28.6%

Screening data as filed in PubChem BioAssay.
